Reference: PubChem BioAssay (NCATS)
Records with an inconclusive call do not appear. The source made the active and inactive calls. Calls follow the shape of the dose curve; as a rule, active = well fitted curve in the direction sought with a large enough effect; inconclusive = small, poorly fitted or top-dose-only effect, or another doubt; inactive = no such curve, though single readings can be large; an effect the other way counts as inactive or inconclusive.

Assays:
[1] = target: Tyrosine-protein phosphatase non-receptor type substrate 1 (Homo sapiens) + Leukocyte surface antigen CD47 (Homo sapiens) (UniProt P78324+Q08722); assay: CD47-SIRPalpha protein protein interaction - Alpha assay qHTS validation (AID 1347059);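 also: bead proximity luminescence from CD47 binding SIRPalpha after compound preincubation with SIRPalpha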
Summary of the method: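 In PBS (pH 7.4) with 0.05% IGEPAL CA-630, compound is preincubated with biotin-Avi-SIRPalpha ectodomain before His-CD47 ectodomain and affinity beads are added. Light-protected room-temperature incubations; AlphaScreen readout.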

[2] = qHTS of pediatric cancer cell lines to identify multiple opportunities for drug repurposing: Primary screen for TC32 cells (AID 1347089); also: nearly all actives have a fitted effect of over 60% in size
Summary of the method: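 In the primary qHTS, MIPE compounds were tested at 11 concentrations (0.78 nM to 46 µM) and NPC compounds at 8 (0.59 nM to 46 µM) on TC32 cells for 48 h. CellTiter-Glo luminescence gave viability.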

[3] = qHTS of pediatric cancer cell lines to identify multiple opportunities for drug repurposing: Primary screen for DAOY cells (AID 1347090); also: series mostly up to about 46 µM; nearly all actives have a fitted effect of over 55% in size
Summary of the method: (§1)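 Eight- or eleven-point concentration series, 48 h treatment at 37 degrees C in growth media; readout CellTiter-Glo luminescence. Potency and efficacy were taken from the concentration-response curves.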

[4] = qHTS of pediatric cancer cell lines to identify multiple opportunities for drug repurposing: Primary screen for SJ-GBM2 cells (AID 1347091)
Summary of the method: as §1

[5] = qHTS of pediatric cancer cell lines to identify multiple opportunities for drug repurposing: Primary screen for A673 cells (AID 1347092); also: nearly all actives have a fitted effect of over 45% in size
Summary of the method: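 48 h compound exposure, A673, 500-1,000 cells/well, 37 degrees C/5% CO2. MIPE: 11-point, 0.78 nM-46 µM; NPC: 8-point, 0.59 nM-46 µM (final). Readout CellTiter-Glo luminescence after 15 min RT.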

[6] = qHTS of pediatric cancer cell lines to identify multiple opportunities for drug repurposing: Primary screen for SK-N-MC cells (AID 1347093); also: potency is read from the fitted curve at half-maximal effect
Summary of the method: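 Metabolically active cells were quantified by ATP-dependent luminescence (CellTiter-Glo, 15 min at room temperature) following 48 h treatment. Cells had been plated at 500-1,000 per well and settled for 5 h beforehand.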

[7] = qHTS of pediatric cancer cell lines to identify multiple opportunities for drug repurposing: Primary screen for BT-37 cells (AID 1347094); also: series mostly up to about 57 µM
Summary of the method: (§2)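 CRCs from 8- or 11-point titrations (lowest final 0.59 nM NPC, 0.78 nM MIPE). Cell viability: CellTiter-Glo after 48 h incubation, 15 min room-temperature development, luminescence imaging.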

[8] = qHTS of pediatric cancer cell lines to identify multiple opportunities for drug repurposing: Primary screen for NB-EBc1 cells (AID 1347095); also: potency is read from the fitted curve at half-maximal effect
Summary of the method: as §2

[9] = qHTS of pediatric cancer cell lines to identify multiple opportunities for drug repurposing: Primary screen for U-2 OS cells (AID 1347096); also: nearly all actives have a fitted effect of over 50% in size
Summary of the method: (§3)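 Cells (500-1,000/well) in growth media were settled 5 h at 37 degrees C, then given compounds for 48 h. Viability was read as CellTiter-Glo luminescence. Primary runs used MIPE at 11 points (0.78 nM-46 µM) and NPC at 8 points (0.59 nM-46 µM); follow-ups used 11 points.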

[10] = qHTS of pediatric cancer cell lines to identify multiple opportunities for drug repurposing: Primary screen for Saos-2 cells (AID 1347097); also: nearly all actives have a fitted effect of over 40% in size
Summary of the method: as §2

[11] = qHTS of pediatric cancer cell lines to identify multiple opportunities for drug repurposing: Primary screen for SK-N-SH cells (AID 1347098); also: nearly all actives have a fitted effect of over 65% in size; also: potency is read from the fitted curve at half-maximal effect
Summary of the method: (§4)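 Cells (500-1,000/well) rested 5 h, then received compounds for 48 h; metabolically active cells were measured by CellTiter-Glo luminescence. Final concentrations spanned up to 46 µM (MIPE, 11-point) or 0.59 nM-46 µM (NPC, 8-point) in primary screens, 11-point in follow-ups.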

[12] = qHTS of pediatric cancer cell lines to identify multiple opportunities for drug repurposing: Primary screen for NB1643 cells (AID 1347099); also: nearly all actives have a fitted effect of over 50% in size
Summary of the method: as §2

[13] = qHTS of pediatric cancer cell lines to identify multiple opportunities for drug repurposing: Primary screen for BT-12 cells (AID 1347101); also: nearly all actives have a fitted effect of over 25% in size
Summary of the method: as §4

[14] = qHTS of pediatric cancer cell lines to identify multiple opportunities for drug repurposing: Primary screen for Rh18 cells (AID 1347102); also: nearly all actives have a fitted effect of over 65% in size
Summary of the method: as §3

[15] = qHTS of pediatric cancer cell lines to identify multiple opportunities for drug repurposing: Primary screen for OHS-50 cells (AID 1347103); also: nearly all actives have a fitted effect of over 40% in size; also: potency is read from the fitted curve at half-maximal effect
Summary of the method: as §4

[16] = qHTS of pediatric cancer cell lines to identify multiple opportunities for drug repurposing: Primary screen for RD cells (AID 1347104); also: nearly all actives have a fitted effect of over 55% in size
Summary of the method: as §2

[17] = qHTS of pediatric cancer cell lines to identify multiple opportunities for drug repurposing: Primary screen for MG 63 (6-TG R) cells (AID 1347105); also: nearly all actives have a fitted effect of over 50% in size
Summary of the method: as §2

[18] = qHTS of pediatric cancer cell lines to identify multiple opportunities for drug repurposing: Primary screen for control Hh wild type fibroblast cells (AID 1347106);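 also: series mostly up to about 46 µM; a drop in luminescence marks cytotoxicity and a rise apparent proliferation; nearly all actives have a fitted effect of over 55% in size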
Summary of the method: as §3

[19] = qHTS of pediatric cancer cell lines to identify multiple opportunities for drug repurposing: Primary screen for LAN-5 cells (AID 1347100)
Summary of the method: as §3

[20] = target: Parathyroid hormone/parathyroid hormone-related peptide receptor (Homo sapiens) (UniProt Q03431); assay: qHTS for PTHR1 Agonists: Optimization Screen against the NCGC LOPAC library (AID 1347079);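 also: GloSensor cAMP luminescence in HEK-293 GP2 cells expressing human PTHR1 with IBMX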
Summary of the method: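 HEK-293 GP2 cells, PTHR1 + GloSensor cAMP; 3000 cells/well, o/n. Luciferin + IBMX 0.5mM each (stock), 1 hr 37C. Cpd titration, 1 hr 37C. Lum after 15 min RT. Ctrl M-PTH(1-15) top 10uM.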

Measured: Potency

Chain of Tyrosine-protein phosphatase non-receptor type substrate 1 (Homo sapiens) + Leukocyte surface antigen CD47 (Homo sapiens) (P78324 whole entry, looked up, the tested form may be a part): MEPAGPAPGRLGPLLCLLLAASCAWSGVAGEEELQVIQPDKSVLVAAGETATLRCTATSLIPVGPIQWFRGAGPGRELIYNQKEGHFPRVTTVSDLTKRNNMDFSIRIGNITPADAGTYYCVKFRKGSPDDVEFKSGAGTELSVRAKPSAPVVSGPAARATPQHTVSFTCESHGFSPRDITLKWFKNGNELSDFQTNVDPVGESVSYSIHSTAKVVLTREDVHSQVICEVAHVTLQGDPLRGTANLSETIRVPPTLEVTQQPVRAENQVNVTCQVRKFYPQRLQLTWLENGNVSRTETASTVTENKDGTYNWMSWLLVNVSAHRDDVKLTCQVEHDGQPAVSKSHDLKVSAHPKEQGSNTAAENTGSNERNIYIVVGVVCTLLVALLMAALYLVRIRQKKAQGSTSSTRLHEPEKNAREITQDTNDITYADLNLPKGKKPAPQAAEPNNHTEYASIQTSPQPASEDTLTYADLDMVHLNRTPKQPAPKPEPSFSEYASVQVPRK
Chain of Tyrosine-protein phosphatase non-receptor type substrate 1 (Homo sapiens) + Leukocyte surface antigen CD47 (Homo sapiens) (Q08722 whole entry, looked up, the tested form may be a part): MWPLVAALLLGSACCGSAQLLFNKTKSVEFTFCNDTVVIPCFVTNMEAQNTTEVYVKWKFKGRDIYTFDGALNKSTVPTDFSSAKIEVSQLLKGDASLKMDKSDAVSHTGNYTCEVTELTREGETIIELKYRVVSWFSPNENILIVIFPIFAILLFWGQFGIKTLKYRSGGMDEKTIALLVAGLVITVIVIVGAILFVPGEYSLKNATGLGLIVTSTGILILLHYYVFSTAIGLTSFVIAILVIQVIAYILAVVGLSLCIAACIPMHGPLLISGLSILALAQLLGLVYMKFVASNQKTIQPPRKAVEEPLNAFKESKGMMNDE
Chain of Parathyroid hormone/parathyroid hormone-related peptide receptor (Homo sapiens) (Q03431 whole entry, looked up): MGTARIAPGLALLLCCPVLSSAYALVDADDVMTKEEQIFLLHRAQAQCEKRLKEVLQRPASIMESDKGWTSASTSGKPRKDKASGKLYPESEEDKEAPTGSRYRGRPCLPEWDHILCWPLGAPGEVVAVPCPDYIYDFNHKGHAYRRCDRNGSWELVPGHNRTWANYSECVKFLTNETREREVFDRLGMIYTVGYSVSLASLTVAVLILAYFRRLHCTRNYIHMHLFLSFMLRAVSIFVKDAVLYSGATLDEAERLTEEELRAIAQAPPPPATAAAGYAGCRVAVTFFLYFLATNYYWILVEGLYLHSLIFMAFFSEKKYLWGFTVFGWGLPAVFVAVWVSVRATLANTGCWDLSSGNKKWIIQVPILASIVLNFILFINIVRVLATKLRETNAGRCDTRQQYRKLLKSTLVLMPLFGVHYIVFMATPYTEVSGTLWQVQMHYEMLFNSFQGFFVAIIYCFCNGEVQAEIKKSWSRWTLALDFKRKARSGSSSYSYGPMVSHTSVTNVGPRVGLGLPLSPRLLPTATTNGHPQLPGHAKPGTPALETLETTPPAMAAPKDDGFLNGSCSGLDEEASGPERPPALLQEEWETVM

CCCn1cnc2c1c(=O)n(CCCCC(C)=O)c(=O)n2C
not listed: [19] | [20]
inactive: all other assays above

CC(CN1c2ccccc2Sc2ccccc21)N(C)C (stereo not given)
inactive: [1] | [2] | [3] | [5] | [7] | [8] | [9] | [17] | [18]

CCN(CC)C(C)CN1c2ccccc2Sc2ccccc21 (stereo not given)
not listed: [11] | [12] | [20]
inactive: all other assays above

CN1CCN(C2Cc3ccccc3Sc3ccc(Cl)cc32)CC1 (stereo not given)
inactive: [1] | [20] | [2] | [18]
active: [6] 21.1 µM | [11] 21.7 µM | [15] 27.6 µM

O=C1NC(=O)[C@@]2(CCOc3ccc(F)cc32)N1
not listed: [12] | [16] | [20]
inactive: all other assays above

O=C1N=C(O)CN1/N=C/c1ccc(-c2ccc([N+](=O)[O-])cc2)o1
active: [6] 5.31 µM
not listed: [4] | [8] | [14] | [19] | [20]
inactive: all other assays above

CN1CCC[C@@H]1Cc1c[nH]c2ccc(CCS(=O)(=O)c3ccccc3)cc12
not listed: [20]
inactive: all other assays above

C[C@]12CC[C@@H]3c4ccc(O)cc4CC[C@H]3[C@@H]1CCC2=O
not listed: [4] | [10] | [13] | [15] | [20]
inactive: all other assays above

C[C@H]1O[C@@H](n2cc(F)c(=O)[nH]c2=O)[C@H](O)[C@@H]1O
active: [8] 2.99 µM
not listed: [4] | [6] | [12] | [20]
inactive: all other assays above

CC(=O)c1ccc2c(c1)N(CCCN(C)C)c1ccccc1S2
not listed: [5] | [11] | [15] | [16] | [17] | [20]
inactive: all other assays above

CC(C(O)c1ccc(O)cc1)N1CCC(Cc2ccccc2)CC1 (stereo not given)
not listed: [7] | [11] | [15] | [17] | [20]
inactive: all other assays above

Nc1ncnc2c1ncn2[C@@H]1O[C@H](CO)[C@@H](O)[C@H]1O
not listed: [2] | [5] | [6] | [15]
inactive: all other assays above

CC1=C(/C=C/C(C)=C/C=C/C(C)=C/C(=O)O)C(C)(C)CCC1
active: [15] 0.0309 µM
not listed: [6] | [17] | [20]
inactive: all other assays above

CC(C)NC[C@H](O)c1ccc(O)c(O)c1
inactive: [1]

N=c1c[n+](N2CCOCC2)[n-]o1
inactive: [1]

CCN(CC)CCNC(=O)c1cc(Cl)c(N)cc1OC
not listed: [6] | [19] | [20]
inactive: all other assays above

CC(=O)Oc1c(C)c(C)c2c(c1C)CC[C@@](C)(CCC[C@H](C)CCC[C@H](C)CCCC(C)C)O2
not listed: [1] | [20]
inactive: all other assays above

Cc1cc2c(cc1S(N)(=O)=O)S(=O)(=O)CCC2
not listed: [1] | [20]
inactive: all other assays above
